Screening data from PubChem BioAssay.
The list is not random: actives were taken first. Their share in the collection is about 6.1%.
ATXN viability – reduces viability in counter-screen for ATXN expression inhibitors; S2 cells (HEK-293 line with an ATXN2-luciferase reporter) viability, CellTiter-Fluor protease fluorescence, 24 h; Potency, µM (highest dose often 56.7 µM), most hits filed as cytotoxic; 0.49% of 400,000 active; further: nearly all actives have a fitted effect of over 40% in size
RORgamma inh – inhibitors of mouse ROR gamma transcriptional activity. P51450. Drosophila S2 Gal4-RORgamma UAS-luciferase reporter, 20 h. Potency, µM (titrated, usually from 53.6 µM), for inactives: at the top dose activity change, negative = inhibition, most hits filed as inhibitors. 5.4% of 310,000 active. AID 2551; further: on the % scale 0 is the no-effect control and ±100 the full control effect; nearly all actives have a fitted effect of over 60% in size
Target sequence (P51450 whole entry, looked up, the tested form may be a part): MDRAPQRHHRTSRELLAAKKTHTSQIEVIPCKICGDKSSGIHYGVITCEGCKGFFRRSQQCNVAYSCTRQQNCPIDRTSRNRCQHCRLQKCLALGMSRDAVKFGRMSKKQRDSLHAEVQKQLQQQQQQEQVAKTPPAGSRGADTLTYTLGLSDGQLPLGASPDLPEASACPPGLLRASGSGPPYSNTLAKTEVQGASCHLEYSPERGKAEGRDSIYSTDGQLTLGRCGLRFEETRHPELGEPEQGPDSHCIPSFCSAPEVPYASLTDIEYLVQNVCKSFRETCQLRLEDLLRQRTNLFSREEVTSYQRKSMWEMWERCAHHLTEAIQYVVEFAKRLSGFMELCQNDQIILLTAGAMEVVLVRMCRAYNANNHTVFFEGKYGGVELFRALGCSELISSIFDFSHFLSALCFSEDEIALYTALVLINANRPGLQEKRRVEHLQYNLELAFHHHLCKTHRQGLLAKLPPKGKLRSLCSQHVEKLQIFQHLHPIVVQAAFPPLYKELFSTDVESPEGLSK
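ROR gamma transcriptional activity was tracked as Gal4-UAS luciferase output in stably transfected Drosophila Schneider cells, with compound added 1 hr before 700 uM copper sulfate induction and a 20 hr ambient-temperature incubation.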
Gal4-VP16 FLuc – counter-screen for ROR gamma inhibitors: Gal4-VP16 reporter; Potency, µM (doses to about 53.6 µM), for the others: top-dose activity, negative = inhibition, actives largely listed as inhibitors; AID 2546; 3.5% of 310,000 active; Drosophila S2 Gal4-VP16 UAS-luciferase, luminescence, 20 h;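 further: Gal4-VP16 expression switched on by copper sulfate through the metallothionein promoter; on the % scale 0 is the no-effect control and ±100 the full control effect; nearly all actives have a fitted effect of over 50% in size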
TGFb SMAD3 inh – TGF-b pathway inhibition. HepG2 CAGA-GFP TGF-b/SMAD3 reporter, GFP fluorescence, 18 h; TGF-beta stimulated, 500 pg/mL final. Potency, µM (highest dose often 46.1 µM), inactives show at the top dose activity, negative = inhibition, hits mostly inhibitors. 1.2% of 410,000 active. AID 588855; further: on the % scale 0 is the no-effect control and ±100 the full control effect; nearly all actives have a fitted effect of over 65% in size
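HEPG2 CAGA-GFP cells (1000/well, DMEM with 1% FBS) were pre-incubated 2 h at 37 degrees C, given compound by pin tool, then stimulated with TGF-beta at 500 pg/mL final for 18 h before per-cell GFP fluorescence imaging.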
ATXN2 expr inh – inhibitors of ATXN2 expression | HEK-293 ATXN2-luciferase reporter, luminescence, 24 h | Potency, µM (doses to about 57 µM), for inactives: at the highest dose activity change, negative = inhibition, hits mostly inhibitors | 0.72% of 360,000 active | AID 1745845; further: on the % scale 0 is the no-effect control and ±100 the full control effect; nearly all actives have a fitted effect of over 55% in size
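ATXN2-luciferase reporter cells (luciferase flanked by upstream and downstream ATXN2 gene portions) were treated 24 h at 37 °C with compounds at up to 57 uM. SteadyGlo luminescence gave expression; GF-AFC fluorescence gave viability.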
HepG2 viability – counter-screen for TGF-b inhibitors: cytotoxicity in HepG2 cells. 0.76% of 410,000 active. Potency, µM (highest dose often 46.1 µM), without a hit: at the highest dose activity change, negative = cytotoxicity, actives largely listed as cytotoxic. HepG2 CAGA-GFP viability, ATP luminescence, 18 h. AID 588856
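CellTiter-Glo luminescence gave cytotoxicity after 18 hours at 37 degrees C. The cells were HepG2 CAGA-GFP in 1% FBS DMEM, stimulated with 500 pg/mL TGF-beta after compound addition. %Activity was normalised to no-cell wells (complete cell-killing) and DMSO (no toxicity), and curves were fitted and classified.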
Active calls of the source: *; i = inactive; ? = inconclusive; nt = no result given. The call rests on the fitted dose curve; in most records, active means well fitted curve in the direction sought with a large enough effect; inconclusive means small, poorly fitted or top-dose-only effect, or another doubt; inactive means no such curve, though single readings can be large; an effect the other way counts as inactive or inconclusive. Potency means the concentration at half of the fitted maximal effect.

SMILES | ATXN viability | RORgamma inh | Gal4-VP16 FLuc | TGFb SMAD3 inh | ATXN2 expr inh | HepG2 viability
CSc1nn(Cc2ccc(Br)cc2)c(N(C(C)=O)C(C)=O)c1S(=O)(=O)c1ccccc1 | nt | nt | nt | ? | ? | 11µM*
COC(=O)c1cc(CNC(=O)c2cnsn2)cc(NC(=O)c2ccccc2OC)c1 | i | nt | nt | nt | nt | nt
CCOc1ccccc1NC(=O)CSc1nnc2[nH]c(=O)cc(-c3ccccc3)n12 | nt | nt | nt | -9% | nt | 1%
Cc1nn(-c2ccc(C(F)(F)F)cn2)c(C)c1Oc1ccccc1O | ? | 19% | 3% | ? | -12% | -81%
CCN(Cc1nc(-c2ccc(OC)cc2)oc1C)S(=O)(=O)c1ccc(C)cc1 | ? | nt | nt | ? | -29% | -29%
O=C(COc1ccc2ccccc2c1)N1c2ccccc2Sc2ccccc21 | i | -23% | 0% | -1% | -11% | -33%
Clc1cccc(/C(Cc2nc3ccccc3[nH]2)=N\Nc2ccccc2)c1 | i | 35µM* | ? | ? | 39% | -36%
C=CCn1c(CNc2ccccc2)nnc1SCC(=O)N/N=C/c1ccccc1O | i | 10µM* | 16µM* | ? | 18µM* | -28%
CC1CCN(C(=S)Nc2ccc(SC(F)F)cc2)CC1 | i | 7.9µM* | 11µM* | -22% | 35% | -54%
CCOc1cc(NC(=S)NC)c(OCC)cc1NC(=O)c1ccc(OC)cc1 | i | 10µM* | ? | -11% | -20% | -24%
COc1cc(NC(=S)NCCc2ccccc2)c(OC)cc1NC(=O)CC(C)C | i | 10µM* | ? | -8% | -24% | -2%
Cc1cccc(NC(=S)NCCc2ccccn2)c1 | ? | ? | ? | -6% | 2% | -7%
CCCCNC(=O)[C@@H]1CC=C[C@@H]2CCN(Cc3ccc(Cl)c(Cl)c3)C(=O)[C@@H]21 | ? | nt | nt | 7.9µM* | -24% | -27%
COc1ccc(CCNCc2ccc3c(c2)n(C)c(=O)n3C)cc1OC | i | nt | nt | -9% | -15% | 0%
FC(F)Sc1ccc(NC(=S)NCC2CCCCC2)cc1 | ? | 8.9µM* | 10µM* | ? | ? | -105%
COC(=O)Cc1ccc(NC(=S)NCc2ccccc2Cl)cc1 | i | ? | ? | 0% | -6% | -8%
CC(C)c1ccc(C(O)P(=O)(OC2CCCCC2)OC2CCCCC2)cc1 (centres undefined) | 32µM* | 1% | ? | ? | nt | -133%
C[C@H](CO)N1C[C@H](C)[C@@H](CN(C)Cc2ccc(Oc3ccccc3)cc2)Oc2cc(Br)ccc2S1(=O)=O | ? | nt | nt | 13µM* | -2% | -40%
Cc1csc(NC(=O)c2cc(C)nc3ccccc23)n1 | i | 11µM* | -13% | 4% | nt | -13%
Cc1ccc(Cl)cc1N1CCN(S(=O)(=O)c2ccc3c(c2)CCCN3C(=O)C2CCC2)CC1 | i | nt | nt | 17% | 9% | 9%
O=C(O)c1ccc(NC(=S)NCc2ccccc2)cc1 | i | -35% | 7% | 8% | 6% | 0%
N#CCCN(Cc1cccnc1)S(=O)(=O)c1ccc(S(=O)(=O)N2CCCCCC2)cc1 | i | 0% | -1% | -24% | -7% | -3%
Cc1cccc(NC(=O)c2oc3ccc(S(=O)(=O)N4CCCCC4)cc3c2C)c1C | i | nt | nt | -39% | -11% | -16%
Cc1ccc(-c2nc3cc(Cl)ccc3o2)cc1NC(=O)COc1ccc(F)cc1 | i | nt | nt | -27% | 6% | -10%
NC(=S)N/N=C/c1ccc2cccc(OCc3ccccc3)c2n1 | i | 7.1µM* | ? | 0% | -24% | -7%
CCOC(=O)c1csc(NC(=O)c2cc3ccccc3o2)n1 | i | 3.2µM* | ? | -11% | nt | -29%
CCCCn1c(SCC(=O)NC(C)CC)nc2ccc(N3CCOCC3)cc2c1=O (centres undefined) | i | 1.3µM* | 20µM* | 8% | 4% | 4%
